We go through 30 compounds from PubChem BioAssay (Tox21).

Assay [1] deals with Thyrotropin receptor (Homo sapiens) (UniProt P16473). Kind of assay: qHTS assay to identify small molecule agonists of the thyroid stimulating hormone receptor (TSHR) signaling pathway (AID 1224843). Further: nearly all actives have a fitted effect of over 45% in size. An outline of the steps: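 HEK293 cells stably bearing the thyrotropin receptor were plated at 800 cells/well and challenged with compound (30 min, RT). Accumulated cAMP was quantified via cAMP-d2 competing for cryptate-tagged antibody.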
Background: In qHTS, concentration-response curves come from the screen itself.

Assay [2] can be described thus: qHTS RealTime-Glo MT Cell Viability Assay in HEK293 cells - 32 hour (AID 1224868; active means well fitted curve in the direction sought with a large enough effect in the repeat runs; an effect the other way counts as inactive or inconclusive; further: nearly all actives have a fitted effect of over 50% in size; further: potency means the concentration at half of the fitted maximal effect). An outline of the steps:
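Assay medium contained NanoLuc luciferase plus cell-permeant prosubstrate, added with HEK293 cells at 600 cells/well. After 5 h at 37 C/5% CO2 compounds were added; plates stayed at 37 C for 40 h with serial luminescence reads.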

Assay [3] is described as follows: A CellTox Green Cytotoxicity Assay to monitor cytotoxicity in HEK293 cells - 0 hour (AID 1224869; active means well fitted curve in the direction sought with a large enough effect in the repeat runs; an effect the other way counts as inactive or inconclusive; further: nearly all actives have a fitted effect of over 50% in size). An outline of the steps:
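Fluorescence intensity, read at 0, 8, 16, 24, 32 and 40 h of compound treatment, reflected dye binding to DNA of dead HEK293 cells; compounds (23 nL, DMSO) were added 5 h after plating cells with reagent.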

Assay [4] in a line: qHTS assay to identify small molecule agonists of the hypoxia (HIF-1) signaling pathway - cell viability counter screen (AID 1224844). Further: nearly all actives have a fitted effect of over 50% in size. Further: potency means the concentration at half of the fitted maximal effect. An outline of the steps:
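Cells (HRE-bla ME-180, 2,000 per well) sat 5 hrs at 37C, got compound for 17 hrs, were read for CCF4-AM FRET, and were finally lysed with CellTiter-Glo for a 30 min room-temperature luminescence read.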

The nature of assay [5]: qHTS assay to identify small molecule agonists of the hypoxia (HIF-1) signaling pathway (AID 1224846; active means well fitted activation curve with a large enough effect in the signal ratio in the repeat runs, not every such curve was filed as active; the % refers to the signal ratio). An outline of the steps:
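A low-serum medium (0.5% dialyzed FBS) holding 2,000 HRE-bla ME-180 cells per well is preincubated for 5 hrs, dosed with compounds by pintool, and kept a further 17 hrs at 37C, 5% CO2 before CCF4-AM FRET detection of beta-lactamase.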

Assay [6] is described as follows: qHTS assay to identify small molecule agonists of H2AX - cell viability counter screen (AID 1224847).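 Further: wild-type CHO-K1 cells; top concentration of the series differs between compounds; nearly all actives have a fitted effect of over 30% in size.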 An outline of the steps:
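CHO-K1 cells plated overnight at 37C, then exposed 3 h at 37C to compounds at 15 concentrations (0.76% DMSO final). Viability by CellTiter-Glo luminescence after 30 min at room temperature.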

Assay [7] is described as follows: qHTS assay to identify small molecule antagonists of the estrogen related receptor (ERR) signaling pathway from Tox21 library (AID 1224848; active means well fitted curve in the direction sought with a large enough effect in the repeat runs; an effect the other way counts as inactive or inconclusive; further: nearly all actives have a fitted effect of over 50% in size; further: potency means the concentration at half of the fitted maximal effect). An outline of the steps: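 Reading was by luminescence 30 min after ONE-Glo addition. Before that, ERR cells at 2,000 per well had rested 6 h at 37 C/5% CO2 and then received pin-tooled compounds in DMSO for 18 h at 37 C.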

Assay [8] in a line: qHTS assay to identify small molecule agonists of the estrogen related receptor (ERR) signaling pathway from Tox21 library (AID 1224849). Further: nearly all actives have a fitted effect of over 15% in size. To be noted: ERR reporter cell line, ONE-Glo luciferase, 18 h; at 92.4 µM (top of the series) unless noted. An outline of the steps:
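Screening used an NTP-provided ERR luciferase cell line. Compounds in DMSO were added 6 h after seeding and left 18 h at 37 C before a 30 min ONE-Glo step and luminescence reading.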

Assay [9] can be described thus: qHTS RealTime-Glo MT Cell Viability Assay in HepG2 cells - 24 hour (AID 1224867; active means well fitted curve in the direction sought with a large enough effect in the repeat runs; an effect the other way counts as inactive or inconclusive; further: nearly all actives have a fitted effect of over 50% in size). An outline of the steps:
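qHTS, HepG2, 600 cells/well, RealTime-Glo (NanoLuc + prosubstrate) added with cells; 5 h preincubation; DMSO compound addition; 37 C; luminescence at 0/8/16/24/32/40 h.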

A short description of assay [10]: qHTS assay to identify small molecule agonists of H2AX (AID 1224845; active means well fitted activation curve with a large enough effect in the signal ratio in the repeat runs, not every such curve was filed as active; the % refers to the signal ratio). An outline of the steps: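 Phospho-H2AX Ser139 measured by HTRF (ex 320 nm; em 665 and 620 nm) after 24 hr antibody incubation. Compounds, 15 concentrations, 0.76% DMSO, were applied to CHO-K1 cells for 3hr at 37C before lysis.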

A number with no mark means an inactive call. Results filed as inconclusive are left out. Activity calls are given as the source filed them. Unless noted, the call rests on the fitted dose curve.
On the % scale 0 is the no-effect control and ±100 the full control effect.

Chain of Thyrotropin receptor (Homo sapiens) (P16473 whole entry, looked up): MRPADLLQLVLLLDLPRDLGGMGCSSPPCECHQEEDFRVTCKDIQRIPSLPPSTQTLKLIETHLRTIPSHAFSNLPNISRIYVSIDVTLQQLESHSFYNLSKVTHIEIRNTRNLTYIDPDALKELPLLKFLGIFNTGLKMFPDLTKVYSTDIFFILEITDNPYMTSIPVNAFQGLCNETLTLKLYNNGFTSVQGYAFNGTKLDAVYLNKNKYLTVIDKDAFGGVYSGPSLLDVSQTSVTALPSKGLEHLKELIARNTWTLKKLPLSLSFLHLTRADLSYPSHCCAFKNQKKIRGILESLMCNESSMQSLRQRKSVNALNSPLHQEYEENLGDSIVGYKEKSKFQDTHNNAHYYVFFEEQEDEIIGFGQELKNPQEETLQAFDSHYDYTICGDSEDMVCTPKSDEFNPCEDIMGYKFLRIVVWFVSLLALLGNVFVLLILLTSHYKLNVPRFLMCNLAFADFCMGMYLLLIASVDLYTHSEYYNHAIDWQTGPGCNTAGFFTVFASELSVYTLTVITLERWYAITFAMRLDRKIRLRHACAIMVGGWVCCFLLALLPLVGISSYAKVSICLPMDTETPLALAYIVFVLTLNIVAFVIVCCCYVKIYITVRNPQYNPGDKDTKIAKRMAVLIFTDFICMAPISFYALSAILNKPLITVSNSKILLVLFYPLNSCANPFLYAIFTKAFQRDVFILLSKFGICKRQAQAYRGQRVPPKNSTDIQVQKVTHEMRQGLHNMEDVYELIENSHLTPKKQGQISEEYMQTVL

For the compound `C[C@@H]1[C@H](O)[C@@H](C)/C=C/C=C\C=C\C=C\C=C\C=C\C=C\[C@H](O[C@@H]2O[C@H](C)[C@@H](O)[C@H](N)[C@@H]2O)C[C@@H]2O[C@](O)(C[C@@H](O)C[C@@H](O)[C@H](O)CC[C@@H](O)C[C@@H](O)CC(=O)O[C@H]1C)C[C@H](O)[C@H]2C(=O)O` (stereo in doubt), the Potency entry in [1], in assay [2] and in assay [3] was “inactive” in each case.

In the case of `CC(=O)OCCC(C)CC(C)(C)C` (centres undefined), the Potency result in assay [1], in assay [4], in [6], in [7], in assay [9] and in assay [3] was “inactive” in each case. In addition, the call in [5] was inactive. The activity change, positive = activation in assay [8] is 4.15%.

`C[C@H](CS)C(=O)N1CCC[C@H]1C(=O)O`: the Potency entry in [1], in [4], in assay [10], in assay [9], in assay [2] and in assay [3] was “inactive” each time.

In the case of `CCN(CC)C(=O)/C(C#N)=C/c1cc(O)c(O)c([N+](=O)[O-])c1`, the Potency entry in assay [1], in [4], in assay [6], in [9] and in assay [3] was “inactive” throughout.

`CC1CCc2nccnc21` (centres undefined): the Potency result in assay [4], in [10], in assay [6], in assay [7] and in assay [9] was “inactive” in each case. Besides, the result in assay [5] was inactive. The activity change, positive = activation in assay [8] was 3.13%.

As to `COc1cc(C(C)=O)ccc1OCCCN1CCC(c2noc3cc(F)ccc23)CC1`, the Potency entry in assay [1] and in [10] was “inactive” in each case. The result in assay [5] was inactive. Besides, the Potency in assay [2] was 10.7 µM (active).

For the compound `CCCCCCCC(=O)Oc1c(Br)cc(C#N)cc1Br`, the Potency entry in assay [1], in [4], in assay [10], in assay [9] and in [3] was “inactive” each time. Besides, the Potency was 48.4 µM (active) in assay [7] and 38.8 µM (active) in assay [2]. The activity change, positive = activation in [8] was -61.8%.

On to `CC(C)C(O)C(C)(C)CO` (centres undefined), for which the Potency entry in [1] and in assay [6] was “inactive” throughout. Also, in assay [5], the compound was classed as inactive. For the same compound, the Potency in assay [7] was 0.891 µM (active); in [2], 0.801 µM (active). The activity change, positive = activation in assay [8] was -71.7%.

On to `O=C(O)CCS`, for which the Potency result in assay [4], in assay [10], in [6], in assay [7], in assay [9] and in assay [2] was “inactive” throughout. In addition, the Potency result in assay [3] was “inactive”. In addition, the outcome in assay [5] was inactive. Besides, in assay [8], the activity change, positive = activation is 4.53%.

As for `COc1cc(S(=O)(=O)Nc2ccccc2)c(OC)cc1N`, the Potency entry in assay [1], in [4], in assay [6], in assay [2] and in assay [3] was “inactive” throughout. Besides, the call in assay [5] was inactive.

`COc1ccc(N)c([N+](=O)[O-])c1`: the Potency entry in assay [1], in assay [4], in assay [6], in [9], in assay [2] and in [3] was “inactive” each time. In addition, the call in assay [5] was inactive.

Turning to `CN1CCCN(C(c2ccccc2)c2ccc(Cl)cc2)CC1` (centres undefined), the Potency entry in [1] and in assay [10] was “inactive” throughout. Moreover, the Potency in assay [4] is 21.3 µM (active). In assay [8], the activity change, positive = activation was -29.3% [at 42.5 µM].

For `CC(C)Cc1ccc(CC(=O)O)cc1`, the Potency entry in [4], in assay [10], in assay [6], in [7] and in assay [9] was “inactive” each time. The outcome in assay [5] was inactive. Also, the activity change, positive = activation in assay [8] was -10.3% [at 42.5 µM].

With `CC(=O)NNC(C)=O`, the Potency entry in assay [4], in assay [10], in assay [6], in assay [7], in assay [9] and in [2] was “inactive” each time. In [3], the Potency result is “inactive”. Moreover, in assay [5], the outcome was inactive. In addition, in assay [8], the activity change, positive = activation is 2.66%.

As to `Nc1ccc(N=Nc2ccc(N)cc2)cc1`, the Potency entry in assay [1], in assay [6], in assay [9], in [2] and in assay [3] was “inactive” in each case. Moreover, in [5], the compound was classed as inactive.

`CC1CCC(C(C)CS)CC1S` (centres undefined): the Potency entry in assay [1], in assay [6], in assay [7], in [9], in assay [2] and in assay [3] was “inactive” each time. In addition, the Potency in assay [4] was 54.9 µM (active). In addition, the activity change, positive = activation in assay [8] is 4.8%.

For `CCCCCCCCCCCCCOS(=O)(=O)O`, the Potency entry in assay [1], in assay [10], in [6], in assay [2] and in assay [3] was “inactive” each time.

`CCCCOC(=O)CCCCC(=O)OCCCC`: the Potency result in assay [4], in assay [10], in [6], in assay [7], in [9] and in assay [2] was “inactive” each time. Moreover, in [3], the Potency result is “inactive”. In addition, the call in [5] was inactive. The activity change, positive = activation in assay [8] is -0.363%.

As to `CCN(CC)CCOc1ccccc1C(=O)CCc1ccccc1`, the Potency entry in assay [1], in assay [10], in [6] and in [9] was “inactive” each time. Further, the call in assay [5] was inactive. Besides, the activity change, positive = activation in [8] was -25.9% [at 42.5 µM]. In addition, the Potency in assay [2] is 12 µM (active).

Turning to `Cc1cc([N+](=O)[O-])ccc1N`, the Potency result in assay [1], in [4], in assay [6], in [9], in [2] and in [3] was “inactive” throughout. In addition, the compound was classed as inactive in [5].

In the case of `O=C1OC(=O)c2c(Br)c(Br)c(Br)c(Br)c21`, the Potency result in assay [1], in assay [4], in assay [6], in assay [9], in assay [2] and in assay [3] was “inactive” each time. Further, the call in [5] was inactive.

Consider `Oc1cccc2[nH]ccc12`, for which the Potency result in [1], in assay [4], in assay [6] and in assay [9] was “inactive” each time. The outcome in assay [5] was inactive.

With `CCC(CO)(CO)[N+](=O)[O-]`, the Potency result in assay [4], in assay [10], in [6], in assay [7], in assay [9] and in [2] was “inactive” each time. Besides, the Potency entry in [3] is “inactive”. Moreover, the compound was called inactive in assay [5]. For the same compound, the activity change, positive = activation in assay [8] is 1.64%.

Take `CC[C@H]1OC(=O)[C@H](C)[C@@H](O[C@H]2C[C@@](C)(OC)[C@@H](O)[C@H](C)O2)[C@H](C)[C@@H](O[C@@H]2O[C@H](C)C[C@H](N(C)C)[C@H]2O)[C@](C)(O)C[C@@H](C)C(=O)[C@H](C)[C@@H](O)[C@]1(C)O`: the Potency entry in assay [1], in [4], in assay [10], in assay [6] and in [3] was “inactive” each time.

Regarding `Cc1ccc(N(CC2=NCCN2)c2cccc(O)c2)cc1`, the Potency entry in [1], in assay [4], in [10], in assay [9] and in assay [3] was “inactive” throughout.

Consider `CCCOC(=O)c1c(Cl)c(Cl)c(Cl)c(Cl)c1C(=O)OCCC`, for which the Potency result in assay [4], in assay [10], in assay [6], in [7], in [9] and in assay [2] was “inactive” each time. The Potency result in [3] was “inactive”. Moreover, the result in [5] was inactive. The activity change, positive = activation in [8] is 6.22%.

For `CCc1ccc(C)cc1`, the Potency entry in assay [4], in assay [10], in [6], in [9], in [2] and in assay [3] was “inactive” in each case. Also, the result in assay [5] was inactive.

`Cc1cccc2sc(N)nc12`: the Potency entry in assay [4], in [10], in [6], in [9], in assay [2] and in assay [3] was “inactive” throughout. Moreover, in assay [5], the compound was classed as inactive.

For the compound `COc1cc(NS(=O)(=O)c2ccc(N)cc2)nc(C)n1`, the Potency result in [4], in [10], in assay [7], in assay [9] and in assay [2] was “inactive” in each case. Also, the compound was called inactive in assay [5]. For the same compound, in assay [8], the activity change, positive = activation is 5.82% [at 42.5 µM].

In the case of `CC(C)C(=O)OCCOc1ccccc1`, the Potency entry in [4], in assay [10], in assay [6], in [9], in assay [2] and in assay [3] was “inactive” in each case. The result in assay [5] was inactive.
